Screens: PubChem, University of Kansas High Throughput Screening Laboratory
mHTT-CaM PPI inh = mHTT-calmodulin interaction abrogation; AlphaScreen His-mHTT/GST-CaM binding, luminescence; 190,000 compounds, 3.6% hits; P42858; inhibition, % at 15 µM;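 also: 0% = both proteins with DMSO and 100% = one protein alone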
Pf apPOL block = Pf-apPOL DNA polymerase inhibition; Recombinant Pf-apPOL, molecular beacon fluorescence, 1.5 h; inhibition, % at 10 µM; 210,000 compounds, 0.25% hits
Numbers without * were called inactive; i = inactive; . = no result shown; ! = a repeat was not active. Shown are actives, neighbours in structure and some others; about 3.5% of the full set was active somewhere. Rule as the data show it: active = inhibition above about 50%; inactive = the rest.

SMILES	mHTT-CaM PPI inh	Pf apPOL block
CNC(=O)C1CN(S(=O)(=O)c2cccs2)CC12CCCCC2 (stereo not given)	-1	8
O=C(c1ccc(Cl)cc1)N1CCC(n2c(-c3ccco3)nc3cccnc32)C1 (stereo not given)	77*	-8
COc1ccc(CN2CCC(N3CCCCCC3)CC2)c(OC)c1	-1	-1
COc1ccc(C)cc1NC(=O)N1CC2CCCN2c2ccccc21 (stereo not given)	83*	0
O=C(Nc1ccc(F)cc1F)Nc1nnc2ccccn12	-2	0
Cc1ccc(NC(=O)Cc2nc(-c3ccccn3)n[nH]2)cc1	69*	-6
N#CCC[C@@H]1CC[C@]2(CCCN(Cc3ccc(Cl)cc3)C2)O1	74*	-3
CCC1=NN(C(=O)c2cccc(Cl)c2)C(O)(c2ccc(Br)cc2)C1 (stereo not given)	89*	4
CCOC(=O)N1CCN(C(c2cccs2)c2c(O)cc(C)n(CC)c2=O)CC1 (stereo not given)	-13	2
COc1ccc(NC(=O)c2ccc(OC)c([N+](=O)[O-])c2)cc1OC	7	0
CCCCC(=O)Nc1ccc(NC(=O)c2ccc(-c3ccccc3)cc2)cc1OC	9	1
Cc1[nH]c2ccccc2c1C(C[N+](=O)[O-])c1ccco1 (stereo not given)	37	-4
COc1ccc(C(=O)N2CCc3c(c(C(=O)NCc4cccc(C)c4)nn3C)C2)cc1	10	0
CCOC(=O)c1c(SC)nc2ccc(Cl)cc2c1Sc1ccc(C)cc1	.	-1
Cc1cc(=O)[nH]c(-n2nc(C)cc2N)n1	98*	-125
Cc1nnc(NC(=O)c2csc(Nc3cccc(Cl)c3)n2)s1	35	5
Cc1onc(-c2c(Cl)cccc2Cl)c1C(=O)NOC(=O)c1cccs1	.	-10
Nc1cc(=O)[nH]c(=S)n1C1CCCC1	-2	.
CCc1ccc(S(=O)(=O)N=C2C=CC(=O)C=C2)cc1	48	-2
COc1ccc(CCNC(=O)CN2N=C(c3ccc(Cl)cc3)CCC2=O)cc1OC	15	-18
OCCn1c(-c2ccc(F)cc2)csc1=Nc1ccc(F)cc1	44	-2
NNC(=O)c1ccccc1NC(=O)c1c(F)cccc1F	.	3
O=C(O)c1cccc2c1NC(c1ccc(F)cc1)C1CC=CC21 (stereo not given)	96*!	1
Cc1ccc(Cl)cc1N1CCN(C(=O)Cc2c(C(=O)O)[nH]c3ccc(Cl)cc23)CC1	98*	0
COc1ccccc1C1CC(c2ccc(C)cc2)=NN1C(=O)CN1CCCCC1 (stereo not given)	40	-5
SMILES	mHTT-CaM PPI inh	Pf apPOL block
COc1cc(C2C3=C(Nc4c2c(=O)[nH]c(=O)n4C)c2ccccc2C3=O)ccc1O (stereo not given)	10	-2
Cc1ccc(-c2csc(Nc3ccc(Oc4ccccc4)cc3)n2)cc1	68*	-3
CCC(C)c1ccccc1OCC(O)CNC(C)(C)C (stereo not given)	-6	-7
CC(C)C(=O)N1CCc2nc3cc(-c4ccccc4Cl)[nH]n3c(=O)c2C1	58*	13
O=C(/C=C/c1cn(-c2ccccc2)nc1-c1cccnc1)c1cccs1	52*	0
O=C(Nc1ccccc1Br)N1CCn2cccc2C1Cc1ccccc1 (stereo not given)	52*	1
Cn1c(N2CCC(C(=O)NCc3ccccc3)CC2)cc(=O)n(C)c1=O	27	2
COc1cc(/C=C2/C(=O)N(c3cccc(Cl)c3)N=C2C)cc(Br)c1O	78*	-2
CCCc1cc(=O)n(-c2ccc([N+](=O)[O-])cc2)[nH]1	52*	-1
COc1ccc(C(NC(=O)c2ccccc2)NC(=O)c2ccccc2)c(OC)c1	17	1
COc1ccc(NC(=O)C2CCN(c3cc(=O)n(C)c(=O)n3C)CC2)cc1OC	39	0
CC1(C)CC(=O)C2=C(C1)N=C1c3ccccc3C(=O)C1C2c1cccc([N+](=O)[O-])c1 (stereo not given)	51*!	-2
O=S(=O)(c1ccc(O)c(N=Cc2ccc[nH]2)c1)c1ccc(O)c(N=Cc2ccc[nH]2)c1	15	0
Cc1cc2c(cc1[N+](=O)[O-])OCCO2	.	-1
COc1ccc(C(=O)Nc2ccc(Br)cc2C)cc1OC	0	-9
COc1ccc(NC(=O)CN2C(=O)C(c3ccccc3)=NC23CCCC3)cc1Cl	8	-11
C(=C1c2ccccc2-c2ccccc21)c1ccccn1	-142	-4
CC(C)c1cc(C2CCCN2C(=O)c2cccc(C(F)(F)F)c2)on1 (stereo not given)	0	-7
O=C(c1cc2ccccc2[nH]1)N1CCN(Cc2csc(-c3ccccc3)n2)CC1	66*	-10
COc1ccc(N2CCC(CNS(=O)(=O)c3cccc(Cl)c3)C2)cc1 (stereo not given)	84*	2
COc1cc(C2C3=C(CC(C)(C)CC3=O)NC3=C2C(=O)c2ccccc23)cc(OC)c1OC (stereo not given)	61*	-1
Cc1ccc(S(=O)(=O)N=C2C=C(Nc3cccc(C(=O)O)c3)C(=O)c3ccccc32)c(C)c1	86*	47
COc1ccc(C2=NN(C(C)=O)C(c3ccc(OC)cc3)C2)cc1 (stereo not given)	2	-3
CC12CC3CC(C)(C1)CC(C(=O)NCc1ccccn1)(C3)C2	3	-7
Cc1nc2c(oc3nc(-c4ccco4)c4c(c32)CC(C)(C)OC4)c(-c2ccccc2)c1C(=O)O	49	-2
SMILES	mHTT-CaM PPI inh	Pf apPOL block
COc1ccc(-c2c(C)oc3cc(OC(=O)c4ccc([N+](=O)[O-])cc4)ccc3c2=O)cc1	-6	2
CN1C(=O)c2ccc(NC(=O)c3ccccc3Br)cc2C1=O	-3	2
COc1ccc(C2C(C(=O)Nc3cc(C)ccc3OC)CCC(=O)N2c2ccc(OC)cc2)cc1 (stereo not given)	56*	-5
Cc1ccc(N2C(=O)CC(Nc3ccc(C)c(C)c3)C2=O)c(C)c1 (stereo not given)	11	-1
CC(C)CNC(=O)c1ccccc1NC(=O)c1cccc(Br)c1	-1	-3
CC(C)CCNS(=O)(=O)c1ccc(F)cc1	-9	-5
COc1ccccc1C1C2=C(CCCC2=O)Nc2nc(-c3cccc(C)c3)nn21 (stereo not given)	6	-2
CC1(C)N=C(c2ccccc2)C(=O)N1CC(=O)Nc1ccc(F)c(F)c1	-3	-8
Cn1ncc(N2CCCC(C(=O)NCCc3cccs3)C2)cc1=O (stereo not given)	-4	-8
CC(C)C(C(=O)Nc1ccc(I)cc1)N1C(=O)c2ccccc2C1=O (stereo not given)	8	2
CC(=O)Nc1nonc1N1C(=N)S/C(=C\c2ccc(-c3ccc(F)cc3)o2)C1=O	62*	-3
c1cncc(C2Oc3ccccc3C3CC(c4cccs4)=NN32)c1 (stereo not given)	25	-37
O=C(Cc1nc(-c2cccnc2)n[nH]1)Nc1ccc(F)c(F)c1	2	-1
COc1ccc(N2CCN(c3nc(OC)nc(OC)n3)CC2)cc1	17	-8
COc1ccc(Cl)cc1-c1nc(C=Nc2ccc(C)cc2Br)c(O)o1	7	2
CCCNC(=O)Nc1ccc(Cl)cc1-c1nc2cc(Cl)ccc2o1	-75	-4
O=C(NCCc1cccs1)c1coc(NC(=O)c2cnccn2)n1	32	-11
O=C(Nc1ccc([N+](=O)[O-])cc1Br)c1ccco1	5	2
O=C1OC(c2ccccc2Cl)=N/C1=C\C=C\c1ccccc1	53*	-1
